According to PubChem BioAssay:
Where “and” joins values, the source holds several entries; their conditions need not be identical. Identical values can stand only once. Records with an inconclusive call do not appear. For part of these data: Measured potencies and affinities stand elsewhere. Calls of active or inactive are those of the source. Cut-off read from the data, not from the text of the source, unless noted: active = inhibition above about 80%; inactive = the rest.

What was measured:
[1] = molecular target: ATP-dependent translocase ABCB1 (Homo sapiens) (UniProt P08183); experiment: P-glycoprotein substrate transport blockade – cell-based (AID 377; in the data active = fluorescence slope change above about 50%); conditions: MDR1-expressing cells, fluorescent substrate accumulation slope; stronger effect = higher value; concentration not given here
[2] = antimalarial activity against Dd2 strain (AID 2302;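 active = growth inhibition above 50% at the single 2 µM test dose, taken to imply half-maximal potency below 2 µM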;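 note: 0% = DMSO untreated growth and 100% = chloroquine plus artemisinin killed control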); conditions: P. falciparum Dd2 in RBCs, LDH growth readout, 72 h; at 2 µM; stronger effect = higher value
[3] = human hepatoma cell viability loss – ATP luminescence, cytotoxicity control for P. falciparum antimalarial project, primary screen (AID 2303;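 active = inhibition above 50%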;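 note: 0% = DMSO wells and 100% = digitonin-killed cells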); conditions: HepG2 viability, 24-48 h, at 10 µM, stronger effect = higher value
[4] = molecular target: L-lactate dehydrogenase (Plasmodium falciparum (isolate CDC / Honduras)) (UniProt Q27743); experiment: PfLDH activity inhibition – cell lysate, 3D7 strain, counter-screen for P. falciparum growth inhibition project (AID 2304; call rule not given here;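 note: 0% = vehicle and 100% = reference inhibitor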); conditions: P. falciparum 3D7 crude extract, LDH APAD/NBT absorbance; at 2 µM; stronger effect = higher value
[5] = inhibition of 3D7 malaria parasite growth – strain 3D7 (AID 2306; call rule not given here;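 note: 0% = DMSO wells and 100% = chloroquine plus artemisinin control wells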); conditions: P. falciparum 3D7 erythrocytic growth, LDH absorbance, 72 h; at 2 µM; stronger effect = higher value
[6] = compounds altering circadian rhythm period length – cell-based, LOPAC library, luminescence reporter (AID 2774; call rule not given here;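 note: values are relative to mean of DMSO wells on each plate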); conditions: circadian reporter cells, at 7 µM, actives lie on both sides
[7] = compounds altering viability of human ES cells (AID 493140; call rule not given here;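 note: cells exposed to compounds for four days before counting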); conditions: human embryonic stem cell survival screen; stronger effect = higher value
[8] = P. berghei load reduction in hepatocytes – cell-based, HepG2, luciferase luminescence, HepG2 viability, primary screen (AID 624349; in the data active = parasite load remaining mostly below about 12%, no sharp cut-off; inactive = mostly above about 10%;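 note: 100% = mean of DMSO negative control wells on the same plate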); conditions: P. berghei liver stage in HepG2, luciferase luminescence, concentration not given here; parasite load remaining: stronger effect = lower value; viability: measured here: HepG2 viability without parasites
[9] = test system: Hepatitis C virus NS3 helicase; experiment: blockers of NS3h binding to ssDNA – biochemical, fluorescence polarization, LOPAC1280 library, primary screen (AID 687035; in the data active = inhibition above about 37%); conditions: Purified HCV NS3 helicase, Cy5-dT15 ssDNA binding fluorescence polarization; stronger effect = higher value; concentration not given here
[10] = compounds altering Cy5-DNA-NS3h complex signal – biochemical, LOPAC1280, artefact control for HCV NS3 helicase inhibitor project (AID 687037; call rule not given here); conditions: Cy5-DNA-NS3h complex fluorescence interference counterscreen
[11] = molecular target: Calcium-dependent protein kinase 1 (Plasmodium falciparum (isolate 3D7)) (UniProt P62344); experiment: PfCDPK1 kinase inhibitors, biochemical, TCAMS library (AID 1159585; cut-off not given, nearly all actives have IC50 up to about 0.98 µM;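 note: inhibitors leave more ATP so luminescence rises with inhibition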); conditions: recombinant PfCDPK1, Kinase-Glo ATP depletion luminescence
[12] = molecular target: Plasmodium falciparum protein kinase 6 (PK6, PF3D7_1337100) (UniProt Q8IDW1); experiment: PfPK6 kinase inhibitors, biochemical, TCAMS library (AID 1159586; call rule not given here); conditions: recombinant PfPK6, Kinase-Glo ATP depletion luminescence
[13] = molecular target: Protein kinase 7 (PK7), Plasmodium falciparum 3D7 (PF3D7_0213400) (UniProt Q7YTF7); experiment: inhibition of Plasmodium PK7 catalytic activity – biochemical, TCAMS antimalarial set, Kinase-Glo luminescence (AID 1159587; call rule not given here); conditions: recombinant PfPK7, Kinase-Glo ATP depletion luminescence
[14] = molecular target: Calcium-dependent protein kinase 4 (Plasmodium falciparum (isolate 3D7)) (UniProt Q8IBS5); experiment: PfCDPK4 kinase inhibitors, biochemical, TCAMS library (AID 1159588; cut-off not given, nearly all actives have IC50 up to about 0.91 µM); conditions: recombinant PfCDPK4, Kinase-Glo ATP depletion luminescence
[15] = test system: Aerobactin synthetase IucA (Klebsiella pneumoniae, hypervirulent); experiment: biochemical IucA inhibition screen of LOPAC library by absorbance (AID 1346212; call rule not given here;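 note: 100% = no compound wells and 0% = no enzyme wells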); conditions: IucA enzyme assay, absorbance (OD) readout; stronger effect = lower value;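 tested at 8 µM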
[16] = viability loss with induced miR-34 in A549 – imaging, A549 dox-inducible miR-34, nuclei and caspase counts, primary screen (AID 1347080;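 active = compounds whose cell count with miR-34 switched on is under 0.7 times the count with it off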); conditions: A549 miR-34 inducible, Hoechst nuclei count, 48 h
[17] = blockers of cellular phospholipid synthesis – cell-based, LOPAC library, screen 4, primary screen (AID 1347384; call rule not given here); conditions: animal cells, phospholipid biosynthesis inhibition screen; at 10 µM
[18] = galactose survival enhancers in mitochondrial complex I cybrids – cell-based, galactose medium, ATP luminescence, primary screen (AID 1645843;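 active = z-score of at least 1.8 in each of two replicates, scored against plate mean and spread of sample wells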;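 note: positive z means more ATP and so rescue of galactose-driven cybrid death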); conditions: complex I mutant cybrid cells, 72 h, stronger effect = higher value
[19] = growth inhibition, single agent or in combination, cell-based, chromothripsis tumors, cisplatin or BGB combos (AID 1671449); conditions: LFS_MB_P medulloblastoma cells;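 note: cells exposed for 96 hours; 0% = vehicle DMSO and 100% = killing by high DMSO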
[20] = growth inhibition, single agent and combos, cell-based, chromothripsis tumors, cisplatin or BGB combos (AID 1671450); conditions: HDN33 neuroblastoma cells, stronger effect = higher value;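 note: cells exposed to compound for four days; 0% = vehicle DMSO and 100% = cell killing by high DMSO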
[21] = growth inhibition, single agents and combos, ICB984, cell-based, cisplatin or BGB combos, synergistic combos for chromothripsis tumors (AID 1671451; call rule not given here;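 note: cells exposed for 96 hours before readout; 0% = vehicle DMSO and 100% = killing by high DMSO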); conditions: ICB984 medulloblastoma cells, drug combinations, stronger effect = higher value
[22] = growth inhibition, single agents and combos, LFS_MB_1R, cell-based, cisplatin or BGB combos, synergistic combos for chromothripsis tumors (AID 1671452); conditions: LFS_MB_1R medulloblastoma cells, stronger effect = higher value;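 note: cells exposed for 96 hours before readout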
[23] = growth inhibition, single agents and combos, HTB85, cell-based, BGB or cisplatin IC20 combos, synergistic combos for chromothripsis tumors (AID 1671453); conditions: HTB85 osteosarcoma cells, drug combinations, stronger effect = higher value;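 note: cells exposed for 96 hours before readout; 0% = vehicle DMSO and 100% = high DMSO killing control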
[24] = growth inhibition, single agents and combos, CRL2098, cell-based, BGB or cisplatin IC20 combos, synergistic combos for chromothripsis tumors (AID 1671454); conditions: CRL2098 osteosarcoma cells, drug combinations, stronger effect = higher value;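 note: cells exposed for 96 h before readout; 0% = vehicle DMSO and 100% = killing by high DMSO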
[25] = growth inhibition, single agents and combos, HD-MB03, cell-based, BGB or cisplatin IC20 combos, synergistic combos for chromothripsis tumors (AID 1671455; in the data active = inhibition above about 83%;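 note: 0% = vehicle DMSO and 100% = high DMSO as cytotoxic control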); conditions: HD-MB03 medulloblastoma cells, stronger effect = higher value
[26] = growth inhibition, single agents and combos, UWB1.289, cell-based, BGB or cisplatin combos, synergistic combos for chromothripsis tumors (AID 1671456); conditions: UWB1.289 ovarian carcinoma cells, stronger effect = higher value;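 note: cells exposed to compound for four days; 0% = vehicle DMSO and 100% = killing by high DMSO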
[27] = growth inhibition, single agents and combos, LFS_MB_2R, cell-based, cisplatin combos, synergistic combos for chromothripsis tumors (AID 1671457); conditions: LFS_MB_2R medulloblastoma cells, stronger effect = higher value;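 note: cells exposed to compound for four days before readout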
[28] = growth inhibition, MDA-MB-436, cell-based, BGB or cisplatin combos, synergistic combos for chromothripsis tumors (AID 1671458; call rule not given here;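 note: cells exposed for 96 hours; 0% = vehicle DMSO and 100% = killing by high DMSO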); conditions: MDA-MB-436 breast carcinoma growth inhibition, drug combinations, stronger effect = higher value
[29] = UWB1.289_BRCA1 ovarian cancer growth, cell-based, BGB or cisplatin combinations (AID 1671459); conditions: UWB1.289 BRCA1 ovarian carcinoma, drug combinations, stronger effect = higher value
[30] = drug combination toxicity in non-malignant astrocytes – cell-based, BGB or cisplatin IC20 combos, cytotoxicity control for chromothriptic childhood tumor combination screen (AID 1671460); conditions: Human astrocytes, viability inhibition, drug combinations, at 0.5 µM, stronger effect = higher value;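 note: cells exposed to compounds for 96 hours before viability readout; 0% = vehicle and 100% = killing control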
[31] = BT084 cell growth, single and combined drugs, ICGC_MB145, cisplatin and BGB IC40 combos (AID 1671461); conditions: BT084 medulloblastoma cells, drug combinations, stronger effect = higher value;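 note: cells exposed to drugs for 96 hours; 0% = vehicle DMSO and 100% = high DMSO full killing control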
[32] = RCMB18 cell growth, single agent and combined, cisplatin and BGB IC40 combos (AID 1671462); conditions: RCMB18 medulloblastoma cells, stronger effect = higher value;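 note: cells exposed to compound for four days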
[33] = CRL1545 cell growth, single agent and combined, cisplatin and BGB IC20 combos (AID 1671464); conditions: CRL1545 osteosarcoma cells, stronger effect = higher value;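 note: cells exposed to compound for 96 hours before readout; 0% = vehicle DMSO and 100% = high DMSO killing control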
[34] = measured here: combination with BGB IC40, at 0.05 µM
[35] = measured here: with BGB IC20 combination, at 0.5 µM
[36] = measured here: with cisplatin IC20 combination, at 0.5 µM
[37] = measured here: combination with cisplatin, at 0.5 µM
[38] = measured here: combination with cisplatin, at 5 µM

Sequence of Plasmodium falciparum protein kinase 6 (PK6, PF3D7_1337100) (Q8IDW1 1-305): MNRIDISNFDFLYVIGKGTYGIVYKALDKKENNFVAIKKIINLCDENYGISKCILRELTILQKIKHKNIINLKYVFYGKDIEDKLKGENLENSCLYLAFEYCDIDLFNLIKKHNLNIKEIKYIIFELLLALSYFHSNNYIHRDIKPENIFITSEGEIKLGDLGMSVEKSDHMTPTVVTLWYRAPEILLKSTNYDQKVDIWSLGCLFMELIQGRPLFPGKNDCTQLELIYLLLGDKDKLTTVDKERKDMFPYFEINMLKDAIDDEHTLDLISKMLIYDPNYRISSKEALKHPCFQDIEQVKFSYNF
Sequence of Calcium-dependent protein kinase 1 (Plasmodium falciparum (isolate 3D7)) (P62344 whole entry, looked up): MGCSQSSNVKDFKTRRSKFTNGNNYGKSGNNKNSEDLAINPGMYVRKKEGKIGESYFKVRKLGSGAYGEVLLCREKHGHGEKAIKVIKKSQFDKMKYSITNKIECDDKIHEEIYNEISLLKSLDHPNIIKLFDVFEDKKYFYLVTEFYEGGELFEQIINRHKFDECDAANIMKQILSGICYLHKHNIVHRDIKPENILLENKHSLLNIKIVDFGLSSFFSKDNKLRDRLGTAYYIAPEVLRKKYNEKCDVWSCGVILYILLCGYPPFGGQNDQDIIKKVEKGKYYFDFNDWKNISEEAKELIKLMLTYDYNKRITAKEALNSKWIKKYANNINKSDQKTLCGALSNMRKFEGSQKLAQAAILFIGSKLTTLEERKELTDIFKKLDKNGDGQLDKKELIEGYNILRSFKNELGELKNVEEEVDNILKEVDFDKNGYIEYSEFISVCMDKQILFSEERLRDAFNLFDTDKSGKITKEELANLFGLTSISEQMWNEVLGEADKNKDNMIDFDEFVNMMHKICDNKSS
Sequence of Calcium-dependent protein kinase 4 (Plasmodium falciparum (isolate 3D7)) (Q8IBS5 whole entry, looked up): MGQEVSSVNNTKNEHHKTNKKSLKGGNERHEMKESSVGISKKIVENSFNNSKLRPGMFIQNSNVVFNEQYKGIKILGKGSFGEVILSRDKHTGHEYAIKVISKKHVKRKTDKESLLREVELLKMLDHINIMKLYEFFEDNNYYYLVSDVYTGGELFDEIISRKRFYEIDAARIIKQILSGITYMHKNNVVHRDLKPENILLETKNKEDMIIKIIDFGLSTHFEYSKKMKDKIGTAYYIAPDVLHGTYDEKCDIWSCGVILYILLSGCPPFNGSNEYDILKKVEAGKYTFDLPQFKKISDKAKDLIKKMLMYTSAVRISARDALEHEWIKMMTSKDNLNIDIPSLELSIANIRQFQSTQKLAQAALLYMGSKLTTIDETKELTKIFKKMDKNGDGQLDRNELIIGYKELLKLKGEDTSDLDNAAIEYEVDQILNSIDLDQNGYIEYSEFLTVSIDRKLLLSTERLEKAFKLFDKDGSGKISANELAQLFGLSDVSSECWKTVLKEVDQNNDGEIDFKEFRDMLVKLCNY
Sequence of ATP-dependent translocase ABCB1 (Homo sapiens) (P08183 whole entry, looked up): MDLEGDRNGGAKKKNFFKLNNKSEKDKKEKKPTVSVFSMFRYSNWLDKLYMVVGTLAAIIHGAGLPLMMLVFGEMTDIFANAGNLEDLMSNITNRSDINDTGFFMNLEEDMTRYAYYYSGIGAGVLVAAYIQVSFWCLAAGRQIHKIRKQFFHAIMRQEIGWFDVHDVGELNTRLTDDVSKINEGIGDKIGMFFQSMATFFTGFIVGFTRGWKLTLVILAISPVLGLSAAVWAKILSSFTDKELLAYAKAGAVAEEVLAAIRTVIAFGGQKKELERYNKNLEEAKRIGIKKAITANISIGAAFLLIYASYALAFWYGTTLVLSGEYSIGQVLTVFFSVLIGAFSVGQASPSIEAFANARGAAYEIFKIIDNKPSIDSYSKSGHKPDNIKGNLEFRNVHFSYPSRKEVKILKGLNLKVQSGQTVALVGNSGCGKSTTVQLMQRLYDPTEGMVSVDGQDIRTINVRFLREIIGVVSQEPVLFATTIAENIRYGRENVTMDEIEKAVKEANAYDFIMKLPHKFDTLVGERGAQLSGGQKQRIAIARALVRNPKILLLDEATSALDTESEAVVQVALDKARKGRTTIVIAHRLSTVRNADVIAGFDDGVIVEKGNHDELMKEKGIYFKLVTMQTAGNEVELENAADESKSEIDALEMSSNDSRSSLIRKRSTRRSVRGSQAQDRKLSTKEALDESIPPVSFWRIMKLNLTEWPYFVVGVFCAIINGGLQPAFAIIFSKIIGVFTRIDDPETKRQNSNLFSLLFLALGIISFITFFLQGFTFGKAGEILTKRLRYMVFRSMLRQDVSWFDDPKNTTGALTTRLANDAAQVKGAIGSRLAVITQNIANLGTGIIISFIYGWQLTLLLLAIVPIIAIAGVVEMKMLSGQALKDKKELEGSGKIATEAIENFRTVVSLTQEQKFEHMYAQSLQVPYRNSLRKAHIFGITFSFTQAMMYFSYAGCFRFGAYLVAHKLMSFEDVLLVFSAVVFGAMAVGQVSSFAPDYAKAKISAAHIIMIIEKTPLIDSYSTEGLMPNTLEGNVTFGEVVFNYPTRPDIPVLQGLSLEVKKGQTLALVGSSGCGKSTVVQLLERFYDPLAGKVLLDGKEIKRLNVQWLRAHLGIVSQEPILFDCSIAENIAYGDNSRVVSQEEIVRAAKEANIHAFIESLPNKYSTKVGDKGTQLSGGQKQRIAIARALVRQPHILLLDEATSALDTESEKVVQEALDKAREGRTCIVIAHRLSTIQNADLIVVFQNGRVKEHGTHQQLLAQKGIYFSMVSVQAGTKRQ
Sequence of Protein kinase 7 (PK7), Plasmodium falciparum 3D7 (PF3D7_0213400) (Q7YTF7 1-343): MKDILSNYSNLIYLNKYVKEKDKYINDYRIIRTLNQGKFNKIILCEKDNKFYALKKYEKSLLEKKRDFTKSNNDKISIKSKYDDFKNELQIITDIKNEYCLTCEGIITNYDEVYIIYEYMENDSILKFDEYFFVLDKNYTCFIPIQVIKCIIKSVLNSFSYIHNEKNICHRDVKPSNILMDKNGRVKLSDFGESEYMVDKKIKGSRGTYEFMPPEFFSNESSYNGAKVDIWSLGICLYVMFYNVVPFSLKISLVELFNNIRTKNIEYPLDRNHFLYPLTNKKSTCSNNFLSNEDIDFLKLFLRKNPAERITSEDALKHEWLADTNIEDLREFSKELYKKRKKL
Sequence of L-lactate dehydrogenase (Plasmodium falciparum (isolate CDC / Honduras)) (Q27743 whole entry, looked up): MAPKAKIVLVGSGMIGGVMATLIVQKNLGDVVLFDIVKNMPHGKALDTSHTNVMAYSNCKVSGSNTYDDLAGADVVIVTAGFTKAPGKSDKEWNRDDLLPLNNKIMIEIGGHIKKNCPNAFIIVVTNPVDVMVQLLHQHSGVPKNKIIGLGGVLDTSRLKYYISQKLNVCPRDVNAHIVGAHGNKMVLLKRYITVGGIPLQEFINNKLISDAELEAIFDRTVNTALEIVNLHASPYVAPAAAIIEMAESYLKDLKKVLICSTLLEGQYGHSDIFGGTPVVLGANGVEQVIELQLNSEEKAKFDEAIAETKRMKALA

For `Cc1c2ccncc2c(C)c2c1[nH]c1ccccc12`, the fluorescence slope change [1] was 77.1% (active), the growth inhibition [2] was 97% (active) and the inhibition [3] was 38% (inactive). The inhibition [4] was 2% (inactive), the growth inhibition [5] was 95% (active) and the period change [6] was 0.09 h (inactive). The survival [7] was 10.4 (inactive), the parasite load remaining [8] was 62% (inactive) and 52.8% (inactive) and the viability [8] was 85.3% and 75.8%. The inhibition [9] was -3% (inactive), the fluorescence ratio (interference) [10] was 1 (inactive) and the outcome [11] was “inactive”. The outcome [12] was “inactive”, the outcome [13] was “inactive” and the outcome [14] was “inactive”. For the same compound, the remaining activity [15] was 81.7% (inactive), the fold change ([16]; stronger effect = lower value) was 1.32 (inactive) and 0.785 (inactive) and the fold change ([16]; measured here: relative caspase fold change +Dox/-Dox) was 1.54 and 1.45. For the same compound, the cell count ([16]; measured here: total cells with miR-34 induction, stronger effect = lower value) was 324 and 1410, the cell count ([16]; measured here: total cells without miR-34 induction) was 246 and 1800 and the outcome [17] was “inactive”. For the same compound, the z-score [18] was -0.975 (inactive), the inhibition ([19]; at 0.5 µM, stronger effect = higher value) was -2.79% (inactive) and the inhibition ([19]; measured here: combination with BGB IC20, at 0.005 µM) was -42.2%. It also gave an inhibition ([19]; measured here: combination with BGB IC40, at 0.005 µM) of 16.3%, an inhibition [19, 34] of -3.69% and an inhibition ([19]; measured here: combination with cisplatin, at 0.5 µM, stronger effect = higher value) of -10.1%. For the same compound, the inhibition ([19]; measured here: combination with cisplatin, at 5 µM, stronger effect = higher value) was 97%, the inhibition ([20]; BGB combo, at 5 µM) was 71.9% and the inhibition ([20]; at 0.5 µM) was 19.9% (inactive). For the same compound, the inhibition ([20]; cisplatin combo, at 5 µM) was 81.9%, the inhibition [20, 35] was 6.43% and the inhibition [20, 36] was 19.1%. For the same compound, the inhibition ([20]; single agent, at 5 µM) was 86.5%, the inhibition ([21]; BGB IC20 combo, at 0.005 µM) was 64.1% and the inhibition ([21]; BGB IC40 combo, at 0.005 µM) was 71.1%. For the same compound, the inhibition ([21]; BGB IC40 combo, at 0.05 µM) was 99.2%, the inhibition ([21]; at 0.5 µM) was -7.09% (inactive) and the inhibition ([21]; cisplatin combo, at 0.05 µM) was 99.7%. The inhibition ([21]; cisplatin combo, at 0.5 µM) was -15.1%, the inhibition ([21]; cisplatin combo, at 5 µM) was 2.54% and the inhibition ([21]; measured here: 5 uM single agent, at 5 µM) was -6.79%. For the same compound, the inhibition ([22]; at 0.5 µM) was 52.5% (inactive), the inhibition [22, 34] was -15.3% and the inhibition [22, 37] was 90.8%. For the same compound, the inhibition [22, 38] was 99.2%, the inhibition ([23]; at 0.5 µM) was -6.03% (inactive) and the inhibition ([23]; measured here: with BGB IC20, at 0.5 µM) was -6.83%. It also gave an inhibition ([23]; measured here: with BGB IC20, at 5 µM) of 36.4%, an inhibition ([23]; measured here: with cisplatin IC20, at 0.5 µM) of -14.1% and an inhibition ([23]; measured here: with cisplatin IC20, at 5 µM) of 40.2%. The inhibition ([23]; single agent, at 5 µM) was 51.7%, the inhibition ([24]; at 0.5 µM) was -3.13% (inactive) and the inhibition ([24]; measured here: combination with BGB at IC20, at 0.5 µM) was -26.6%. The inhibition ([24]; measured here: combination with cisplatin at IC20, at 0.5 µM) was 16.5%, the inhibition ([25]; at 0.5 µM) was 21.3% (inactive) and the inhibition ([25]; measured here: combo with BGB at IC20, at 0.5 µM) was 32.4%. The inhibition ([25]; measured here: combo with cisplatin at IC20, at 0.5 µM) was 9.33%, the inhibition ([26]; at 0.5 µM) was 18% (inactive) and the inhibition ([26]; measured here: inhibition with BGB combination, at 0.05 µM) was -8.89%. For the same compound, the inhibition ([26]; measured here: inhibition with cisplatin combination, at 0.05 µM) was -1.5%, the inhibition ([27]; at 0.5 µM) was -5.42% (inactive) and the inhibition [27, 37] was 15.1%. For the same compound, the inhibition [27, 38] was 95.3%, the inhibition ([28]; at 0.5 µM) was -9.97% (inactive) and the inhibition ([28]; measured here: BGB combination, at 0.5 µM) was -20.5%. It also gave an inhibition ([28]; measured here: BGB combination, at 5 µM) of 24.1%, an inhibition ([28]; measured here: cisplatin combination, at 0.5 µM) of -26.7% and an inhibition ([28]; measured here: cisplatin combination, at 5 µM) of 24.1%. The inhibition ([29]; BGB combination, concentration series, at 5 µM) was 104%, the inhibition ([29]; at 0.5 µM) was 21.4% (inactive) and the inhibition ([29]; cisplatin combination, concentration series, at 5 µM) was 113%. For the same compound, the inhibition [30] was 13.8% (inactive), the inhibition ([30]; measured here: combo with BGB IC20) was 4.66% and the inhibition ([30]; measured here: combo with cisplatin IC20) was -5.08%. The inhibition ([31]; at 0.5 µM) was 48.9% (inactive), the inhibition ([31]; cisplatin combination, at 0.5 µM) was 60.2% and the inhibition ([31]; cisplatin combination, at 5 µM) was 49.9%. For the same compound, the inhibition ([31]; measured here: BGB IC40 combination 0.05 uM, at 0.05 µM) was 16.8%, the inhibition ([31]; single agent, at 5 µM) was 44.6% and the inhibition ([32]; at 0.5 µM) was 14.6% (inactive). The inhibition ([32]; cisplatin combo, at 5 µM) was 91.5%, the inhibition ([32]; measured here: BGB IC40 combination, at 0.05 µM) was 1.25% and the inhibition [32, 37] was -51.3%. For the same compound, the inhibition ([32]; single agent, at 5 µM) was 70.8%, the inhibition ([33]; at 0.5 µM) was -40.6% (inactive) and the inhibition [33, 35] was -33.3%. The inhibition [33, 36] was -46.6%, the inhibition ([33]; single agent, at 0.05 µM) was -12.4% and the inhibition ([33]; single agent, at 5 µM) was 68.6%.
